Inconclusive results are not listed. Active and inactive are the calls of the source. Unless noted, calls follow the shape of the full dose curve.
Assays:
[1] = Nuclear factor erythroid 2-related factor 2/antioxidant responsive element (Nrf2/ARE) small molecule agonists: qHTS cell viability counter screen in human keratinocytes (AID 1919968; active = well fitted curve in the direction sought with a large enough effect in the repeat runs; an effect the other way counts as inactive or inconclusive; also: nearly all actives have a fitted effect of over 55% in size)
How it was run: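 Cells of the KeratinoSens line were plated at 1,500 per well and left for 5 h before compound transfer from DMSO stocks. After a 23 h incubation (37 C, 5% CO2), CellTiter-Fluor was added. Signal was taken as fluorescence intensity 1 h later.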

[2] = Nuclear factor erythroid 2-related factor 2/antioxidant responsive element (Nrf2/ARE) small molecule agonists: luciferase reporter gene qHTS assay in human keratinocytes (AID 1919969); also: nearly all actives have a fitted effect of over 35% in size; also: potency is read from the fitted curve at half-maximal effect
[3] = target: Gonadotropin-releasing hormone receptor (Homo sapiens) (UniProt P30968); assay: Human gonadotropin-releasing hormone receptor (GnRHR) small molecule agonists, calcium flux assay in GnRHR-HEK293 cells (AID 1920063); also: nearly all actives have a fitted effect of over 35% in size
Sequence of Gonadotropin-releasing hormone receptor (Homo sapiens) (P30968 whole entry, looked up): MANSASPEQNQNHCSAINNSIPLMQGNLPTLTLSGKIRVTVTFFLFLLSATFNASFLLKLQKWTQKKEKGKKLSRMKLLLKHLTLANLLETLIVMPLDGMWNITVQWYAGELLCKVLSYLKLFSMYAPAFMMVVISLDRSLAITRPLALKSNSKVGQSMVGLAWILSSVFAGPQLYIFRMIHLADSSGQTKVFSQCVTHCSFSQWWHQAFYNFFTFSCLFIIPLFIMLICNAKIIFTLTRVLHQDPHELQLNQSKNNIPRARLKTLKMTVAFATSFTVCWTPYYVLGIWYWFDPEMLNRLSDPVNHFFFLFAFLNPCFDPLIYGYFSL
How it was run: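 Compounds dissolved in DMSO are pin-transferred onto dye-loaded GnRHR-HEK293 cells, which were seeded 18 h before at 37 C/5% CO2. Calcium signal is read as fluorescence intensity at 1 s intervals for 3 min.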

[4] = target: KiSS-1 receptor (Homo sapiens) (UniProt Q969F8); assay: Human kisspeptin (KISS1R) small molecule agonists, calcium flux assay in KISS1R-HEK293 cells (AID 1920064; active = well fitted curve in the direction sought with a large enough effect in the repeat runs; an effect the other way counts as inactive or inconclusive)
Sequence of KiSS-1 receptor (Homo sapiens) (Q969F8 whole entry, looked up): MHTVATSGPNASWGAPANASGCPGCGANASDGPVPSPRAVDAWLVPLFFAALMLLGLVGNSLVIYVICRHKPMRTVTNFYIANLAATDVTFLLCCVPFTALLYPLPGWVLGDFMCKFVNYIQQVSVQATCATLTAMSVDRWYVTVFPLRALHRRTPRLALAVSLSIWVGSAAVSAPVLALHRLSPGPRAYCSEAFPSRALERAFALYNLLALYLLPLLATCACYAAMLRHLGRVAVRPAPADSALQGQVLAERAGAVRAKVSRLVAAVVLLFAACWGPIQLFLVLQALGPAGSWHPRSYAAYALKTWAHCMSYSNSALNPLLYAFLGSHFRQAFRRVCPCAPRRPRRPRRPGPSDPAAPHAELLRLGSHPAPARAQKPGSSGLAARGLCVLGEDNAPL
How it was run: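 Cell line: HEK293, stable human KISS1R. Dye loading 1 h at 37 C after 18 h culture. Read: kinetic fluorescence, 480/540 nm, 3 min at 1 s intervals.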

[5] = G protein-coupled receptor (GPCR) small molecule agonists, calcium flux assay: HEK293 wild type cell line counter screen (AID 1920065)
How it was run: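 Tox21 10K compounds, 15 concentrations each in triplicate, pin-transferred in DMSO onto dye-loaded cells; kinetic read at 480/540 nm for 3 min, 1 s intervals.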

[6] = p53 small molecule agonists, cell-based qHTS assay with human liver microsomes (AID 1963577)
How it was run: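 p53RE-bla reporter cells were pre-incubated 5 h at 37 C, then treated with compounds plus human liver microsomes (0.5 mg/mL final) and NADPH (0.5 mg/mL final) for 16 h at 37 C. Beta-lactamase activity was read by LiveBLAzer fluorescence after 2 h at room temperature.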

[7] = p53 small molecule agonists, cell-based qHTS assay with rat liver microsomes (AID 1963578)
How it was run: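 p53RE-bla cells were exposed to compounds together with rat liver microsomes (0.5 mg/mL final) and NADPH (0.5 mg/mL final) for 16 h at 37 C, then read by LiveBLAzer beta-lactamase fluorescence after 2 h at room temperature.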

[8] = p53 small molecule agonists, cell-based qHTS assay with human liver microsomes: qHTS cell viability counter screen (AID 1963579); also: nearly all actives have a fitted effect of over 45% in size
How it was run: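 p53RE-bla cells (4,000/well) were pre-incubated 5 h at 37 C, then given compounds in DMSO plus human liver microsomes (0.5 mg/mL final) and NADPH (0.5 mg/mL final) for 16 h at 37 C. Viability was read by CellTiter-Glo luminescence.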

[9] = p53 small molecule agonists, cell-based qHTS assay: qHTS cell viability counter screen (AID 1963581); also: nearly all actives have a fitted effect of over 45% in size
How it was run: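 ATP content measured by luminescence in HCT-116 p53RE-bla cells treated 16 h at 37 C, same wells as the reporter screen.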

[10] = p53 small molecule agonists, cell-based qHTS assay (AID 1963582; active = well fitted activation curve with a large enough effect in the signal ratio in the repeat runs, not every such curve was filed as active; the % refers to the signal ratio)
How it was run: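 16 h compound exposure (37 C) of p53 response element–bla cells, preceded by 5 h recovery at 37 C/5% CO2; read-out via LiveBLAzer B/G FRET substrate, 2 h RT, fluorescence intensity.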

[11] = target: 5-hydroxytryptamine receptor 2A (Homo sapiens) (UniProt P28223); assay: 5-hydroxytryptamine receptor 2A (HTR2A) small molecule agonists, cell-based qHTS assay (AID 1963587); also: nearly all actives have a fitted effect of over 30% in size
Sequence of 5-hydroxytryptamine receptor 2A (Homo sapiens) (P28223 whole entry, looked up): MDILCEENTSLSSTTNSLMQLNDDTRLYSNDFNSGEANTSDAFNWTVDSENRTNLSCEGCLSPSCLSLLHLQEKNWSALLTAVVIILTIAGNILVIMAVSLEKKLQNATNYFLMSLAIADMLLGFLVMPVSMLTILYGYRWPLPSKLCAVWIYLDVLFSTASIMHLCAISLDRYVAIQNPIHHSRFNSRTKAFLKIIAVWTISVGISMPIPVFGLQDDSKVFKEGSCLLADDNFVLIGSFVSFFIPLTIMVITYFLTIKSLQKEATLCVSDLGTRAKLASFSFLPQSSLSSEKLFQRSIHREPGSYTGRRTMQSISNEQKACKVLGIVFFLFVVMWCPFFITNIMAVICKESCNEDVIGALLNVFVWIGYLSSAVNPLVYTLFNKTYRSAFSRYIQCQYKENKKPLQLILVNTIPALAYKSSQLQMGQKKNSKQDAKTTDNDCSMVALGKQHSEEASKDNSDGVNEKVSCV
How it was run: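 CHO cells stably expressing human HTR2A, plated 18 h, loaded with calcium dye 1 h at 37 C. Agonist mode: compounds added and intracellular calcium fluorescence recorded kinetically for 2 min at 1 sec intervals.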

[12] = target: Muscarinic acetylcholine receptor M1 (Homo sapiens) (UniProt P11229); assay: Cholinergic receptor muscarinic 1 (CHRM1) small molecule antagonists, cell-based qHTS assay (AID 1963588); also: nearly all actives have a fitted effect of over 40% in size
Sequence of Muscarinic acetylcholine receptor M1 (Homo sapiens) (P11229 whole entry, looked up): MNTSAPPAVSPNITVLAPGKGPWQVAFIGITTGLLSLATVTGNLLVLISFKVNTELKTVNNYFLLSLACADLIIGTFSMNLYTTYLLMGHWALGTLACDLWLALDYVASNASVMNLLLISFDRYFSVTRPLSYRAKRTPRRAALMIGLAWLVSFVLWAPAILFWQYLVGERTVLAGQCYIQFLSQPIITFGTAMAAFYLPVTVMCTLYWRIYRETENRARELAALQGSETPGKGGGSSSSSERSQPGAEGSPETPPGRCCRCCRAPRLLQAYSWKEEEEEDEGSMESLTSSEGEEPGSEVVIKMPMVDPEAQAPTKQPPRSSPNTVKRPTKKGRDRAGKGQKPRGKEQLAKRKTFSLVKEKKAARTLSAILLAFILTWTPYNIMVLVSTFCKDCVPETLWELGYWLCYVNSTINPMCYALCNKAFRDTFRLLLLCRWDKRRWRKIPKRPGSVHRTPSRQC
How it was run: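 Compounds were tested at 15 concentrations in three independent runs. Dye-loaded CHRM1-CHO cells were exposed 5 min at room temperature before stimulation by acetylcholine added at 50nM. Intracellular calcium was read kinetically on FDSS for 3 min.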

[13] = target: Muscarinic acetylcholine receptor M1 (Homo sapiens) (UniProt P11229); assay: Cholinergic receptor muscarinic 1 (CHRM1) small molecule agonists, cell-based qHTS assay (AID 1963589); also: nearly all actives have a fitted effect of over 35% in size
How it was run: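 Homogeneous fluorescence calcium flux, agonist mode. Human M1-expressing CHO cells; compound dosed at 15 concentrations, three independent runs; signal sampled every 1 sec.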

[14] = cAMP Responsive Elements (CRE) small molecule antagonists, cell-based qHTS assay (AID 1963591; active = well fitted inhibition curve with a large enough effect in the signal ratio in the repeat runs, not every such curve was filed as active; the % refers to the signal ratio)
How it was run: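 First, CRE-bla HEK293T cells settled 18 h at 37 C. Next, compound and 0.25 uM final NKH477 were applied for 3 h. Last, LiveBLAzer B/G substrate was loaded for 2 h at room temperature.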

[15] = target: Beta-2 adrenergic receptor (Homo sapiens) (UniProt P07550); assay: Adrenergic beta2 receptor (ADRB2) small molecule antagonists, cell-based qHTS assay (AID 1963592); also: series mostly up to about 92 µM; nearly all actives have a fitted effect of over 50% in size
Sequence of Beta-2 adrenergic receptor (Homo sapiens) (P07550 whole entry, looked up): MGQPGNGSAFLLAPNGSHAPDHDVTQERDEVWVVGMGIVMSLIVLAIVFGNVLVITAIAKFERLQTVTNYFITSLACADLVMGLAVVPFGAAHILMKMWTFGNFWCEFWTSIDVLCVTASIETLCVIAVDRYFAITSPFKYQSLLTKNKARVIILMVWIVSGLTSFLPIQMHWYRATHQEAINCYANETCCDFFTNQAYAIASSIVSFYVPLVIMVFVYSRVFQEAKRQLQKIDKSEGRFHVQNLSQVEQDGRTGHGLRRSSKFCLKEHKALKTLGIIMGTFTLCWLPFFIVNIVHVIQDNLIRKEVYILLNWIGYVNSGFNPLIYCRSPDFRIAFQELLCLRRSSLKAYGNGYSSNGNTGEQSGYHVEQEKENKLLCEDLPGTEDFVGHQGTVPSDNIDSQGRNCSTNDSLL
How it was run: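 Assay format: CHO-ADRB2 cells, 18-20hr seeding at 37C/5% CO2, then compound plus 1nM isoproterenol agonist mix for 0.5hr RT. Homogeneous time-resolved fluorescence cAMP detection after 1hr, expressed as 665/615 nm ratio.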

[16] = target: D(2) dopamine receptor (Homo sapiens) (UniProt P14416); assay: Dopamine D2 receptor (DRD2) small molecule agonists, cell-based qHTS assay (AID 1963594); also: nearly all actives have a fitted effect of over 35% in size
Sequence of D(2) dopamine receptor (Homo sapiens) (P14416 whole entry, looked up): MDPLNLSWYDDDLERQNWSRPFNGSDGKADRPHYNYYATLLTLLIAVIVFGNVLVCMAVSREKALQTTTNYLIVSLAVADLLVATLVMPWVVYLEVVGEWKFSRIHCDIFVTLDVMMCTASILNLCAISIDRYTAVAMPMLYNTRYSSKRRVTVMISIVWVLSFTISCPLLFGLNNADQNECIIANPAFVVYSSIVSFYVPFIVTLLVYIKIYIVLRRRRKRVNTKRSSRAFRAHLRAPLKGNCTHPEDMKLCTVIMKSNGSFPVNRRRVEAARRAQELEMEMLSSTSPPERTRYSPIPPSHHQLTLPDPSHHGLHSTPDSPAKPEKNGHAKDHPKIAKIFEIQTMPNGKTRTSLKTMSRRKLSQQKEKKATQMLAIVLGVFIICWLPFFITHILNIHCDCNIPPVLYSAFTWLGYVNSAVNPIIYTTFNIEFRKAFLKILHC
How it was run: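 HEK293 cells stably expressing human DRD2, pre-treated with PDE inhibitor Ro20-1724 (0.1 mM final) and compound 10 min at room temperature, then stimulated with NKH477 (200nM […]) for 30 min. cAMP read by HTRF (665/620 nm).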

[17] = target: D(2) dopamine receptor (Homo sapiens) (UniProt P14416); assay: Dopamine D2 receptor (DRD2) small molecule antagonists, cell-based qHTS assay (AID 1963595; active = well fitted inhibition curve with a large enough effect in the signal ratio in the repeat runs, with a control signal flat; the % refers to the signal ratio; also: potency is read from the fitted curve at half-maximal effect)
How it was run: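 Stable D2 receptor HEK293 line, 24 h after seeding. Compound preincubated 10 min, then quinpirole (12 nM) with forskolin analogue NKH477 (200 nM), 30 min, room temperature. Detection by time-resolved FRET of cAMP.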

[18] = target: 5-hydroxytryptamine receptor 2A (Homo sapiens) (UniProt P28223); assay: 5-hydroxytryptamine receptor 2A (HTR2A) small molecule antagonists, cell-based qHTS assay (AID 1963586); also: nearly all actives have a fitted effect of over 45% in size
How it was run: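 CHO cells stably expressing human HTR2A were plated for 18 h at 37 C, then loaded with calcium dye for 1 h. Compounds were preincubated 5 min at room temperature before DOI (4 nM solution) was added. Kinetic fluorescence was read for 3 min.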

[19] = cAMP Responsive Elements (CRE) small molecule agonists, cell-based qHTS assay (AID 1963590)
How it was run: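 HEK 293T cells stably bearing CRE-bla were plated at 2,000 cells per well and rested 18 h. Compounds, positive controls or DMSO were added for 3 h at 37 C. LiveBLAzer B/G substrate was then loaded for 2 h at room temperature.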

[20] = target: Beta-2 adrenergic receptor (Homo sapiens) (UniProt P07550); assay: Adrenergic beta2 receptor (ADRB2) small molecule agonists, cell-based qHTS assay (AID 1963593);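 also: CHO cells stably overexpressing human ADRB2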
How it was run: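 CHO cells stably over-expressing ADRB2 were plated overnight at 37C, then dosed with compounds plus a stimulation mix containing 100uM IBMX and 25uM Ro-20-1724 for 0.5hr at room temperature. cAMP was measured by HTRF competition, 1hr.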

Measured: Potency

CCOC(=O)C(=O)CCc1ccccc1
not listed: [18] | [19] | [20]
inactive: all other assays above

CC(C)=CC(=O)O
not listed: [13] | [14] | [20]
inactive: all other assays above

C=CC(=O)OCC(Br)CBr (stereo not given)
active: [2] 68.6 µM
not listed: [11] | [20]
inactive: all other assays above

CCCCC(CC)C(=O)OC(C)C (stereo not given)
not listed: [20]
inactive: all other assays above

ClCCl
not listed: [12]
inactive: all other assays above

CC(=O)Oc1ccc(C(C)=O)cc1
not listed: [19]
inactive: all other assays above

O=C(O)c1cccc(O)c1
not listed: [15] | [17] | [18]
inactive: all other assays above

CN(C)C(=O)Nc1ccc(Oc2ccc(Cl)cc2)cc1
not listed: [20]
inactive: all other assays above

NCC(=O)CCC(=O)O
not listed: [14]
inactive: all other assays above

CCCCCc1ccc(Cl)cc1
not listed: [16] | [20]
inactive: all other assays above

C=CN1CCCCCC1=O
not listed: [19]
inactive: all other assays above

CC(C)(C)N
not listed: [13] | [17] | [19]
inactive: all other assays above

CCN(CC)CCNC(=O)c1cc(Br)c(N)cc1OC
active: [17] 0.376 µM
not listed: [18]
inactive: all other assays above

CCCCCCCC[Si](OCC)(OCC)OCC
not listed: [18] | [20]
inactive: all other assays above
